Measurements published in PubChem BioAssay.

Each compound was assayed against Voltage-gated potassium channel subunit beta-2 (Rattus norvegicus) (UniProt P62483) (assay: KvBeta positive modulators, primary screen, biochemical, NADPH fluorescence (AID 623;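 active = NADPH fluorescence slope more negative than the mean of all samples by about 3 SD, 99.7% confidence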;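 also: fluorescence intensity change per second fitted from 20 to 320 s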)). Conditions: Recombinant KvBeta, NADPH fluorescence decrease slope, 10 min; at 10 µM; active compounds read low.
Sequence of Voltage-gated potassium channel subunit beta-2 (Rattus norvegicus) (P62483 whole entry, looked up): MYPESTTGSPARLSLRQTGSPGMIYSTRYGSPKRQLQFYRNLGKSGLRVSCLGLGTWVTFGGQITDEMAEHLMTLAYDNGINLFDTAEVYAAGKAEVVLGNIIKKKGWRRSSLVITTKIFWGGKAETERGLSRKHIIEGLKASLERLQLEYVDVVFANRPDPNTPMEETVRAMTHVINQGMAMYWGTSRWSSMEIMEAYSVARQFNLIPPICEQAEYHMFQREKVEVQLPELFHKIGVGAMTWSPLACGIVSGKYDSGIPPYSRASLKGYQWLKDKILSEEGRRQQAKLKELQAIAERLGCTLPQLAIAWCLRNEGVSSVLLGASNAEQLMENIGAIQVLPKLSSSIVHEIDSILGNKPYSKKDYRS

NADPH fluorescence slope, inactive:
COc1ccc(CC(=O)OCn2nnc3ccccc3c2=O)cc1 -4.2e-05
CCCNC(=O)Nc1ccccc1C(=O)Nc1ccc(OC)cc1 -1.6e-06
CCSc1nnc(N2C(=O)CC(c3ccsc3)C3=C2CC(C)(C)CC3=O)s1 (stereo not given) -4.6e-05
COc1ccccc1-n1c(SCC(=O)Nc2ccc3c(c2)OCO3)nc2c(c1=O)SCC2 4.8e-05
COc1ccc(S(=O)(=O)Cc2ccc(C(=O)N3CCOCC3)o2)cc1 -2.5e-05
Cc1ccc(S(=O)(=O)NCCSc2nnnn2-c2ccc(C(N)=O)cc2)cc1 4.8e-06
O=C(c1cccc(C(=O)N2CCN(c3ccc(F)cc3)CC2)c1)N1CCN(c2ccc(F)cc2)CC1 -9.2e-05
CCOCCCNC(=O)c1cc2sc(Cl)cc2n1CC -9.5e-05
CCOc1ccc(NC(=O)CN2CCN(CC(=O)c3ccc(OCC)cc3)CC2)cc1 -5.5e-05
CC1CCCC(N2CCN(C(=O)c3ccc(F)cc3)CC2)C1 (stereo not given) -4.9e-05

Each compound was assayed against Alpha-2C adrenergic receptor (Homo sapiens) (UniProt P18825) (assay: modulators of alpha2C/GIRK thallium flux, primary screen, cell-based, HEK293 alpha2C/GIRK1/2 (AID 624;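 also: slope of fluorescence ratio to pre-addition baseline per second over 15 to 24 s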)). Conditions: thallium flux BTC fluorescence, at 10 µM, actives lie on both sides.
Sequence of Alpha-2C adrenergic receptor (Homo sapiens) (P18825 whole entry, looked up): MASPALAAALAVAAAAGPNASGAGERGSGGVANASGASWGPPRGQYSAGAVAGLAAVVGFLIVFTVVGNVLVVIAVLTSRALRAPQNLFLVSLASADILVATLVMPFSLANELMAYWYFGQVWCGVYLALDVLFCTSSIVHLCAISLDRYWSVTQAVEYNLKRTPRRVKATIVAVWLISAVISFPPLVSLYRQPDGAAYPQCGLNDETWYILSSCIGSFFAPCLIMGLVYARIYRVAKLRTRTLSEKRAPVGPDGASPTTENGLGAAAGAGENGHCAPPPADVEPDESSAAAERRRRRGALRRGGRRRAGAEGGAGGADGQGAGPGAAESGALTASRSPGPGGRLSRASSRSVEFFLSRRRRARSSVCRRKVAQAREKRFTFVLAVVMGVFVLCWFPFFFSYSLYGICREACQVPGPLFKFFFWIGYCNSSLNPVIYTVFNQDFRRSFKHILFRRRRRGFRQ

slope, inactive:
COc1ccc(C)cc1NC(=O)CN1CCN(S(=O)(=O)c2ccc(Cl)cc2)CC1 0.0018
COc1cccc(C(=O)Nc2c(C(N)=O)oc3ccccc23)c1 0.00682
O=C(CC(Cc1ccccc1)C(=O)O)NCCc1ccc2c(c1)OCO2 (stereo not given) 0.00395
CC(=O)c1cccc(NC(=O)CCNS(=O)(=O)c2cccc3nsnc23)c1 0.00543
COc1ccc(-n2c(=O)cc(N3CCN(Cc4ccccc4)CC3)[nH]c2=O)cc1 0.00623
Cc1cc(N2C(=O)C(O)=C(C(=O)c3ccc(C)o3)C2c2cccs2)no1 (stereo not given) 0.00606
COC(=O)C1=C(C)NC(C)=C(C(=O)OC)C1C(=O)OC1CCCCC1=O (stereo not given) 0.00528
O=C(Cc1cccs1)Nc1ccccc1NC(=O)Cc1cccs1 0.00795
CCOC(=O)c1cc2c(=O)n3ccccc3nc2n(CCCOC)c1=NC(=O)C(C)(C)C 0.00456
CCOC(=O)c1cc(-c2ccco2)nc2c1c(C)nn2CCC#N 0.00625
Cc1cc(C)c(C#N)c(SCC(=O)Nc2ccc(S(=O)(=O)Nc3onc(C)c3C)cc2)n1 0.00553
O=c1c2nnn(Cc3ccc(Cl)cc3)c2ncn1Cc1ccc(F)cc1 0.00552
Cc1ccc2c(c1)CCCN2C(=O)C1CCCO1 (stereo not given) 0.00423
CC1(C)NC(=O)N(CC(O)COc2ccc(-c3ccccc3)cc2)C1=O (stereo not given) 0.00308
CS(=O)(=O)NCc1nnc(SCC(=O)NC2CCCCC2)n1-c1ccc(F)cc1 0.00498
O=C(NCC1CCCO1)c1cccc(N2C(=O)C3C4C=CC(C4)C3C2=O)c1 (stereo not given) 0.00583
CC(=O)Nc1cccc(NC(=O)C2CCCN2C(=O)Nc2ccc(C)cc2)c1 (stereo not given) 0.0061
COc1cccc(CN=CC2=C(O)CC(C)(C)CC2=O)c1OC 0.00629
COC(=O)Cn1c(CN2CCOCC2)nc2c1c(=O)n(C)c(=O)n2C 0.00632
O=C(O)c1[nH]c2ccc(Cl)cc2c1CC(=O)N1CCN(C(=O)c2ccco2)CC1 0.003
CC1CCN(c2oc(-c3cccc4ccccc34)nc2C#N)CC1 0.00364
Cc1ccc(S(=O)(=O)N2CCN(C(=O)CSC3CCCC3)CC2)c(C)c1 0.00451
CCOC(=O)c1sc2nc(SCC#N)n(CCCN3CCCC3=O)c(=O)c2c1C 0.00586
COc1cc(C(Nc2ccc3c(c2)OCO3)C(=O)NC2CCCCC2)cc(OC)c1OC (stereo not given) 0.00532
Cc1cc2c(cc(C(=O)OCC(=O)NCc3cccs3)n2C(C)C)o1 0.00376
O=C(CSc1nc2ccccc2nc1SCC(=O)N1CCOCC1)N1CCOCC1 0.00548
Cc1onc(-c2ccccc2Cl)c1C(=O)Nc1cnn(Cc2ccccc2)c1 0.00545
CC(NC(=O)c1ccco1)c1ccc2c(c1)OCCO2 (stereo not given) 0.00638
Cc1nc2ccccc2n1CCC(=O)Nc1cccc(F)c1 0.00551
O=C(NC1CCCCCC1)C1CCCN(S(=O)(=O)c2cccs2)C1 (stereo not given) 0.00338
